Test results reported in PubChem BioAssay.
The source made the active and inactive calls.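 Rule for the calls, unless noted: active = inhibition at or above 50% at 10 µM; inactive = inhibition below 50%.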

Legend:
[1] = inhibitors of TNFa-induced NFkB p65 translocation, primary screen, imaging, HUVEC, MLSMR starter and 10KST1 sets (AID 438;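 active = inhibition above 20% together with a positive visual image hit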;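 note: compound added about 3h40 before a 20 min TNFalpha stimulation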;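 for inhibition: signal is the nuclear over cytoplasmic p65 intensity ratio per well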); conditions: HUVEC TNFa-induced p65 nuclear translocation; cell count: measured here: nuclei count (cytotoxicity indicator), at 2.08 µM; inhibition: at 2 µM, stronger effect = higher value, 0% TNFa-plus-vehicle, 100% no-TNFa wells
[2] = reduction of polyQ htt aggregates in cells – imaging, exon1htt(103Q)mCFP cells, high-content imaging, primary screen (AID 483;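 active = visual image review flags a hit and inhibition of aggregation exceeds 20%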;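 note: compound exposure lasted 3 days before fixation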;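 for nuclei count: percent of the per-plate median nuclei count of sample wells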); conditions: exon1htt(103Q)mCFP cell line, aggregate imaging, at 2 µM; inhibition of aggregation: stronger effect = higher value; nuclei count: measured here: cell count, toxicity
[3] = endothelial E-selectin expression blockers – imaging, HUVEC, immunofluorescence, MLSMR starter and 10KST1 sets, primary screen (AID 487;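 active = visually confirmed hit in the image check and inhibition above 20%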;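 for inhibition: signal is fraction of cell area covered by stained E-selectin grains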;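 for nuclei count: 100% = median nuclei count of all wells on the same plate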); conditions: HUVEC TNFalpha-induced E-selectin immunofluorescence imaging, at 2 µM; inhibition: stronger effect = higher value; nuclei count: measured here: cell number, toxicity
[4] = molecular target: Voltage-gated potassium channel subunit beta-2 (Rattus norvegicus) (UniProt P62483); assay: inhibitors of rat Kvbeta2 reductase activity – biochemical, NADPH fluorescence, primary screen (AID 622;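 active = fluorescence slope higher than the sample average by over 3 SD, cut at about -0.22 in these data, passing the limit was not always enough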;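 note: slope of raw intensity against log time taken from 70 to 1610 s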); conditions: recombinant KvBeta, 4-cyanobenzaldehyde reduction, at 10 µM, stronger effect = higher value
[5] = molecular target: Voltage-gated potassium channel subunit beta-2 (Rattus norvegicus) (UniProt P62483); assay: enhancers of rat Kvbeta2 NADPH turnover – biochemical, NADPH fluorescence, primary screen (AID 623;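 active = NADPH fluorescence slope more negative than the mean of all samples by about 3 SD, 99.7% confidence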;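 note: fluorescence intensity change per second fitted from 20 to 320 s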); conditions: Recombinant KvBeta, NADPH fluorescence decrease slope, 10 min; at 10 µM; stronger effect = lower value
[6] = molecular target: Alpha-2C adrenergic receptor (Homo sapiens) (UniProt P18825); assay: compounds altering alpha2C-coupled GIRK flux – cell-based, HEK293 alpha2C/GIRK1/2, thallium flux, primary screen (AID 624;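 active = fluorescence slope after compound addition differing from the mean of all screened samples at 99.7% confidence, in either direction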;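 note: slope of fluorescence ratio to pre-addition baseline per second over 15 to 24 s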); conditions: thallium flux BTC fluorescence, at 10 µM, actives lie on both sides
[7] = blockers of RIG-like receptor reporter activation – cell-based, Sendai virus stimulus, luciferase, 10K MLSCN set, TLR/RLR signaling modifier project, primary screen (AID 602276); conditions: HEK293 RL24 IRF3 luciferase reporter, at 10 µM, stronger effect = higher value;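 note: firefly luciferase from ISG56 promoter only with Renilla not read in this screen; 0% = Sendai virus plus DMSO and 100% = medium plus DMSO without virus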
[8] = TLR3 IRF3 reporter activation blockers – cell-based, poly I:C stimulus, luciferase, 10K MLSCN set, primary screen (AID 602277;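 active = inhibition of the reporter signal at or above 50%; inactive = inhibition below 50%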); conditions: HEK293-TLR3 RL24 IRF3 luciferase reporter, at 10 µM, stronger effect = higher value

Chain of Voltage-gated potassium channel subunit beta-2 (Rattus norvegicus) (P62483 whole entry, looked up): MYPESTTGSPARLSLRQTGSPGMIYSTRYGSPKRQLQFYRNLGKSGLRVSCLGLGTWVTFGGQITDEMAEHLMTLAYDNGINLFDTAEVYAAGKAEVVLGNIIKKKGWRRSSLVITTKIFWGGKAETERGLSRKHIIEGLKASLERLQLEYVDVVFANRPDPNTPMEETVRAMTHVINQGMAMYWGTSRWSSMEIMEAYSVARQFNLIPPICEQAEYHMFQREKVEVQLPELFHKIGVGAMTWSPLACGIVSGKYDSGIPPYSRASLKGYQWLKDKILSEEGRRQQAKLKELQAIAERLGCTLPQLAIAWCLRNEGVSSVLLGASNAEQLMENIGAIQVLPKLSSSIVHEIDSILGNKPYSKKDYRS
Chain of Alpha-2C adrenergic receptor (Homo sapiens) (P18825 whole entry, looked up): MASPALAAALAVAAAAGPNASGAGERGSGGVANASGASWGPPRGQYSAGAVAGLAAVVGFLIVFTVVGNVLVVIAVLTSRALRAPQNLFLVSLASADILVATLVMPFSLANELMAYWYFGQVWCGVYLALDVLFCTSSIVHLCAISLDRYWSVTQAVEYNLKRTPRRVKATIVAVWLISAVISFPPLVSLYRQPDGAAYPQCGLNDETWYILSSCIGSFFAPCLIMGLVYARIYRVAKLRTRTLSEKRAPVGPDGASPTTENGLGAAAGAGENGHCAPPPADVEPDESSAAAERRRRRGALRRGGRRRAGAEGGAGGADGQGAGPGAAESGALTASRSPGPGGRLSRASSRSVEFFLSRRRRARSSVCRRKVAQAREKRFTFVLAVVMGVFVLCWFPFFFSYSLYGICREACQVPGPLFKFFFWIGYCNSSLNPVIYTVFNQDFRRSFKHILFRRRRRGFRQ

Row | Structure (SMILES) | cell count [1] | inhibition [1] | inhibition of aggregation [2] | nuclei count [2] [%] | inhibition [3] | nuclei count [3] [%] | fluorescence slope [4] | NADPH fluorescence slope [5] | slope [6] | inhibition [7] | inhibition [8]
1 | COc1cc2nc(SCC(=O)NC3CC3)n(CCC3=CCCCC3)c(=O)c2cc1OC | 688 | -4% (inactive) | 0.8% (inactive) | 101 | -35.1% (inactive) | 108 | -0.427 (inactive) | -4e-06 (inactive) | 0.00342 (inactive) | 14.1% (inactive) | 24.7% (inactive)
2 | Cc1cc(C)cc(-n2nnc(C(=O)NCc3ccco3)c2N)c1 | 500 | 0.2% (inactive) | -20.1% (inactive) | 119 | -36.2% (inactive) | 107 | -0.557 (inactive) | -1.1e-05 (inactive) | 0.00643 (inactive) | -5.79% (inactive) | 100% (active)
3 | COc1ccc(Cl)cc1-c1n[nH]c(=S)o1 | 546 | 8.2% (inactive) | -5.3% (inactive) | 104 | -86.8% (inactive) | 111 | -0.378 (inactive) | -3.6e-05 (inactive) | 0.00602 (inactive) | 20.2% (inactive) | 23.5% (inactive)
4 | COc1ccc(C(=O)N2CCN(c3nc4cc(C)ccc4cc3C#N)CC2)c(OC)c1 | 383 | 7.6% (inactive) | -9.9% (inactive) | 102 | -49.6% (inactive) | 115 | -0.595 (inactive) | -2.2e-05 (inactive) | 0.00559 (inactive) | 14.5% (inactive) | 22% (inactive)
5 | CCN(CC)CCCn1c(=S)[nH]c2cc(Cl)ccc2c1=O | 353 | -0.2% (inactive) | 7.4% (inactive) | 100 | 6.9% (inactive) | 97.4 | -0.514 (inactive) | -0.000206 (active) | 0.00373 (inactive) | 12.1% (inactive) | 21.3% (inactive)
6 | O=S(=O)(NCc1ccccc1)c1ccc2c(c1)OCCO2 | 454 | -10.7% (inactive) | -10.8% (inactive) | 100 | -117% (inactive) | 121 | -0.599 (inactive) | -3.9e-05 (inactive) | 0.00569 (inactive) | -0.346% (inactive) | -1.95% (inactive)
7 | Cc1ccc(S(=O)(=O)N2CCOCC(=O)NCCOCCNC(=O)COCC2)cc1 | 592 | 2.1% (inactive) | -15.3% (inactive) | 116 | -89.9% (inactive) | 108 | -0.622 (inactive) | -2.4e-05 (inactive) | 0.00426 (inactive) | 9.52% (inactive) | 9.55% (inactive)
8 | CN(Cc1ccccc1)S(=O)(=O)c1ccc(S(=O)(=O)N2CCN(CCC#N)CC2)cc1 | 687 | -6.9% (inactive) | -13.6% (inactive) | 111 | -50.4% (inactive) | 125 | -0.626 (inactive) | -2.8e-05 (inactive) | 0.00717 (inactive) | -12% (inactive) | 11.4% (inactive)
9 | CC1CCCN(C(=O)C23CCC(C)(C(=O)C2)C3(C)C)C1 (centres undefined) | 636 | 0% (inactive) | -8.3% (inactive) | 90.8 | -29.8% (inactive) | 99.7 | -0.593 (inactive) | -1.7e-05 (inactive) | 0.00596 (inactive) | 5.18% (inactive) | 8.32% (inactive)
10 | COCCCN(C(C)=O)c1nc(-c2ccccc2)cs1 | 472 | -6.3% (inactive) | -6% (inactive) | 90.9 | 6% (inactive) | 114 | -0.533 (inactive) | -3.7e-05 (inactive) | 0.00569 (inactive) | -31.3% (inactive) | -75% (inactive)
11 | O=C(OCn1nnc2ccccc2c1=O)C1CCN(S(=O)(=O)c2cccs2)CC1 | 479 | 8.9% (inactive) | -8.9% (inactive) | 103 | 13.8% (inactive) | 105 | -0.356 (inactive) | 9.4e-06 (inactive) | 0.00571 (inactive) | -1.19% (inactive) | 2% (inactive)
12 | COc1ccc(-c2nc(C#N)c(NCCCN(C)C)o2)cc1OC | 713 | -9.1% (inactive) | -8.5% (inactive) | 99.3 | -8.3% (inactive) | 98.4 | -0.222 (active) | -1.8e-06 (inactive) | 0.00305 (inactive) | 1.52% (inactive) | 33.3% (inactive)
13 | CCOC(=O)CSc1nnc(-c2ccccc2OC)o1 | 574 | -3.6% (inactive) | -42.2% (inactive) | 112 | -74.1% (inactive) | 105 | -0.523 (inactive) | -0.000143 (inactive) | 0.00552 (inactive) | -10.7% (inactive) | 99.6% (active)
14 | CC(=O)Nc1ccc(S(=O)(=O)NCC2CCC(C(=O)NCCCN3CCCC3=O)CC2)cc1 (centres undefined) | 318 | -0.8% (inactive) | 5.9% (inactive) | 112 | -15.4% (inactive) | 106 | -0.484 (inactive) | -3.3e-05 (inactive) | 0.00457 (inactive) | 20.7% (inactive) | 19.4% (inactive)
